Screens as filed in PubChem.
Integrin act MD – activates integrin-mediated alleviation for muscular dystrophy; alpha7betagal myoblasts, beta-gal FDG fluorescence, 48 h; Potency, µM (doses to about 38.3 µM), actives largely listed as activators; 350,000 tested, 0.064% active; AID 624291; further: nearly all actives have a fitted effect of over 60% in size
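alpha7betagal+/- myoblasts (passage 13, 250/well) treated 48 h at 37C with compounds at 1:260 dilution of DMSO stock. Lysed, then beta-galactosidase activity read as FDG fluorescence (ex 480/em 540) after 30 min, with pre-read for autofluorescence.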
D3 ag – D3 dopamine receptor (human) agonism | max activation, % | D3R DiscoveRx beta-arrestin cells, luminescence, 90 min | P35462 | 410,000 tested, 0.58% active; in the data active means max activation above about 30%
Target sequence (P35462 whole entry, looked up): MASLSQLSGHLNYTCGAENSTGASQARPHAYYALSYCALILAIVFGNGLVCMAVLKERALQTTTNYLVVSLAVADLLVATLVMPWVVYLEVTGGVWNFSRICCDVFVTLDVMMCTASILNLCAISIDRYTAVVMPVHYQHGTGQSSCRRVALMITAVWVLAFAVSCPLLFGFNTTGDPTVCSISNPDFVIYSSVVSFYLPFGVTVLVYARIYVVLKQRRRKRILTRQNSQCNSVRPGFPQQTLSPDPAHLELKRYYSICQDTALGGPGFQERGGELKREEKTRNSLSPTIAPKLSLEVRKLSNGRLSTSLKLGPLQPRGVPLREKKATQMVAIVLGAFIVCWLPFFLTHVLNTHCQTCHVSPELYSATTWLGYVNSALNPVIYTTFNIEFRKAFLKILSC
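Agonist mode: compounds and dopamine controls were applied to plated cells for 90 min at 37 degrees C after an overnight attachment at 1500 cells/well. Luminescent read-out followed 30 - 60 minutes at room temperature with DiscoveRx detection reagent.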
ATXN2 expr inh – inhibitors of ATXN2 expression; HEK-293 ATXN2-luciferase reporter, luminescence, 24 h; Potency, µM (series often up to 57 µM), hits mostly inhibitors; 360,000 tested, 0.72% active; AID 1745845; further: nearly all actives have a fitted effect of over 55% in size
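ATXN2-luciferase reporter cells (luciferase flanked by upstream and downstream ATXN2 gene portions) were treated 24 h at 37 °C with compounds at up to 57 uM. SteadyGlo luminescence gave expression; GF-AFC fluorescence gave viability.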
ATXN viability – reduces viability in counter-screen for ATXN expression inhibitors | 400,000 tested, 0.49% active | Potency, µM (top dose mostly 56.7 µM), usual class: cytotoxic | S2 cells (HEK-293 line with an ATXN2-luciferase reporter) viability, CellTiter-Fluor protease fluorescence, 24 h; further: nearly all actives have a fitted effect of over 40% in size
IL-1B inflam inh – inflammasome signaling inhibition, IL-1 beta readout | THP-1 LPS/ATP IL-1B secretion, AlphaLISA, 16 h; stronger effect = lower value | 360,000 tested, 4.7% active | AID 743279 | activity change, % at 57.5 µM; in the data active means activity change below about -50%; inconclusive means mostly about -30% to -49%
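Secreted IL-1B measured by AlphaLISA bead assay after 16 h compound exposure of THP-1 cells; compounds (final up to 57.5 uM) added 1 h before LPS (250 ng/mL) and ATP (1.25 mM) stimulation; lower signal means less secretion.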
D3 antag – antagonists of human D3 dopamine receptor. AID 652054. D3R cells, DiscoveRx beta-arrestin luminescence, antagonist mode; stronger effect = lower value. max response, negative = inhibition, %. 360,000 tested, 2.5% active; in the data active means max response below about -50%; inconclusive means no clear call, values can overlap the other calls
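Cells expressing the human receptor were seeded at 1500 cells/well, incubated overnight at 37 degrees C in 5% CO2, then exposed to library compounds with dopamine controls for 90 minutes at 37 degrees C before luminescent detection.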
Numbers stand for hits; – = inactive; ? = inconclusive; · = no result given; ! = not confirmed by another sample; [ ] = another dose, or the depositor's remark. A selection: hits, their analogues and other compounds. The true share with any hit is near 7%. Unless noted, the call rests on the fitted dose curve; in most records, active means well fitted curve in the direction sought with a large enough effect; inconclusive means small, poorly fitted or top-dose-only effect, or another doubt; inactive means no such curve, though single readings can be large; an effect the other way counts as inactive or inconclusive.

SMILES	Integrin act MD	D3 ag	ATXN2 expr inh	ATXN viability	IL-1B inflam inh	D3 antag
CCN(CC)CCCNc1nc2ccccc2c2nc(-c3ccncc3)nn12	–	–	?	?	-102	–
COc1ccc(NC(=O)c2sc3nc(C)nc(N4CCOCC4)c3c2C)c(OC)c1	–	–	–	–	–	–
O=C(CCCn1nnc2ccccc2c1=O)N[C@@H](Cc1ccccc1)C(=O)O	–	–	–	–	–	–
CC(NCc1ccccc1O)C12CC3CC(CC(C3)C1)C2 (centres undefined)	?	–	–	–	?	–
CC(=O)O[C@]1(C(C)=O)CC[C@H]2[C@@H]3C=C(Cl)C4=CC(=O)[C@@H]5C[C@@H]5[C@]4(C)[C@H]3CC[C@@]21C	·	–	?	?	–	-85!
O=C(c1ccc(NC(=S)Nc2ccc(Cl)c(Cl)c2)cc1)N1CCCC1	–	–	–	–	-99.3	–
O=[N+]([O-])c1ccc(Cl)c(/C=N/N2CCN(Cc3ccccc3Cl)CC2)c1	–	–	–	–	–	-51
O=C(CCNS(=O)(=O)c1ccc(Br)s1)Nc1ccc(Cl)cc1	–	–	–	–	?	-52
COc1ccc(-c2csc(Nc3ccccc3)n2)cc1	–	–	–	–	-56	–
C=CC[C@@H](CC(=O)N[C@H](CO)Cc1ccccc1)C(=O)N[C@H](COC(=O)[C@H](CC=C)CC(=O)OC(C)(C)C)Cc1c[nH]c2ccccc12	–	–	?	28µM	–	–
Cc1ccc(CNC(=O)c2ccc(NC(=O)C3=CSCCO3)cc2)cc1	–	–	·	–	–	–
CCN(CC)c1ccc(NC(=S)NC(=O)Cc2ccccc2)cc1	–	–	–	–	–	?
Cc1ccc(C(=O)Nc2ccccc2SCC2CSc3nc4ccccc4c(=O)n32)cc1 (centres undefined)	–	–	–	?	–	–
O=C(CCS(=O)(=O)c1ccc(F)cc1)Nc1nc(-c2ccccn2)cs1	–	–	·	?	?	–
Cc1cc(O)c(NC(=S)NC(=O)c2ccc(-c3ccc(Cl)cc3)o2)cc1C	–	–	–	–	–	-76
CCOC(=O)c1ccc(NC(=S)N(CCCN2CCCCCC2)Cc2ccco2)cc1	–	–	–	–	-66	–
COc1ccccc1C(=O)Nc1cccc(NC(C)=O)c1	–[7.66 µM]	–	–	–	–	–
C=CC[C@@H](CC(=O)N(CCO)Cc1ccccc1)C(=O)N[C@@H](COC(=O)[C@H](CC=C)CC(=O)OC(C)(C)C)Cc1c[nH]c2ccccc12	–	–	?	·	-72	–
COc1ccc(CCNc2oc(COc3ccc(Br)cc3)nc2C#N)cc1OC	–	–	?	?	–	–
O=C(CCN1CCOCC1)Nc1ccccc1	–	–	–	–	–	–
CCc1ccc(NC(=S)N2CCC(NC(=O)c3ccccc3OC)CC2)cc1	–	–	–	–	–	–
CC(C)C[C@H](NC(=O)Nc1cccc(Br)c1)C(=O)O	–	–	–	–	–	–
COc1cc2c(cc1OC)-c1cc(N3CCc4ccccc43)nc(=O)n1CC2	–	–	–	–	-66	–
CCOC(=O)C1(Cc2ccccc2)CCN(Cc2cnn(C(C)C)c2)CC1	–	–	–	–	–	–
Nn1c(SCC(=O)NCc2ccc3c(c2)OCO3)nnc1C1CC1	–	–	–	–	–	?
SMILES	Integrin act MD	D3 ag	ATXN2 expr inh	ATXN viability	IL-1B inflam inh	D3 antag
CCC(c1nnnn1C1CCCC1)N(Cc1cccs1)Cc1cc2cc(C)ccc2[nH]c1=O (centres undefined)	–	–	32µM	?	-54	–
CCC(=O)NC1CC2CCCC(C1)N2Cc1ccc(C)cc1 (centres undefined)	–	–	·	–	–	-108
CN1CCN(C(=O)c2cc3c(c(-c4cccc(Br)c4)n2)[C@H](CCO)N(S(=O)C(C)(C)C)C3)CC1 (some centres undefined)	·	–	–	–	–	-50.2
Cc1cc(N2CCN(C(c3ccnc4ccccc34)c3nnnn3-c3c(C)cccc3C)CC2)c2ccccc2n1 (centres undefined)	·	–	?	?	-56	–
COC(=O)/C=C/C(=O)Nc1cccc(C(F)(F)F)c1	–	–	?	?	-104	–
COc1ccc(C(CNC(=O)CNS(=O)(=O)c2ccc(NC(C)=O)cc2)N2CCOCC2)cc1 (centres undefined)	–	–	–	–	–	–
COc1ccccc1Nc1ncnc2scc(-c3ccc(F)cc3)c12	·	–	–	–	·	·
CCCCC(=O)NC(c1ccccc1)c1ccc2cccnc2c1O (centres undefined)	–	–	?	–	–	–
O=C(CSc1ccc(Br)cc1)N1CCN(S(=O)(=O)c2ccccc2)CC1	–	–	–	–	–	–
O=C(NC(c1ccc(F)cc1)c1ccc2ccccc2n1)C1CCN(CCOc2ccc(Cl)cc2)CC1 (centres undefined)	·	–	?	14µM	–	-118
CC(C)(C)c1ccc(-c2nc(NCc3cccnc3)c3ccccc3n2)cc1	–	–	–	?	-65	–
S=c1nc(-c2ccccc2)[nH]c2ccccc12	–	–	–[11.3 µM]	–	–	–
CCc1ccc(-c2cc(C(=O)Nc3ccc(S(=O)(=O)NC(C)=O)cc3)c3ccccc3n2)cc1	–	–	–	–	–	-93
C=CCNC(=O)CSc1cc([N+](=O)[O-])cc(S(=O)(=O)Cc2ccccc2)c1	–	–	–	–	–	–
Cc1ccc(-c2n[nH]c(=S)n2/N=C/c2ccc(C)o2)cc1	–	–	–	–	–	–
Cc1cc(C)c2cc(CN(Cc3ccco3)C(=O)NCc3ccccc3)c(=O)[nH]c2c1	–	–	–	–	-58	–
CC(C)=CCNc1ncnc2c1ncn2[C@@H]1O[C@H](CO)[C@@H](O)[C@H]1O	·	·	–	?	·	·
Cc1nc(-c2ccccc2)sc1-c1nc(-c2ccncc2)ncc1S(=O)(=O)c1ccccc1	–	–	–	?	-54	–
CC(CC(=O)Nc1ccncc1)c1ccccc1 (centres undefined)	–	–	–	–	–	–
O=C(O)C(=Cc1ccnc2ccccc12)C(=O)O	–	–	·	–	–	–
Cc1ccc(S(=O)(=O)/N=C(/c2ccccc2)N2CCOCC2)cc1	–	36	–	–	–	–
CC1CN(Cc2ccccc2)c2nc3c(c(=O)n(CC(N)=O)c(=O)n3C)n2C1 (centres undefined)	–	–	·	–	–	–
CC1CCN(C(=O)c2[nH]cnc2C(=O)NCc2ccccc2)CC1	–	–	–	–	–	–
Cc1sc(NC(=O)c2ccccc2)c(C(c2ccc(Cl)cc2)N2CCN(CCO)CC2)c1C (centres undefined)	–	–	?	·	-66	–
O=C(Nc1cccnc1)c1ccc(C(=O)Nc2cccnc2)cc1	–	–	·	–	–	–
COc1ccccc1OCC(O)Cn1c(=N)n(Cc2ccccc2)c2ccccc21 (centres undefined)	–	–	?	?	-73	–
CS(=O)(=O)c1ccc(C(=O)NC2CCOC2=O)cc1 (centres undefined)	–	32	–	–	–	–
